Rab9 promoter act: activates the Rab9 promoter | Huh7 Rab9 promoter-luciferase reporter, luminescence, 24 h | Potency, µM (doses to about 9.22 µM), actives largely listed as activators | actives 2.8% (n = 320,000) | AID 485297; note: nearly all actives have a fitted effect of over 60% in size
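Measured in stably transfected Huh7 cells bearing a Rab9 promoter–luciferase construct: 24 h compound treatment at 37 °C, followed by luminescence detection.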
Luc counter: blocks Kinase-Glo luciferase, a counter-screen artifact; actives 0.28% (n = 200,000); Kinase-Glo luciferase, ATP luminescence, 8 min; Q27757; Potency, µM (series often up to 38.3 µM), most hits filed as inhibitors; note: nearly all actives have a fitted effect of over 60% in size
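Compound is pinned into ATP-containing buffer (10 uM ATP, imidazole pH 7.2, 7 mM MgCl2). Kinase-Glo luciferase reagent is then added. Light output is recorded following an 8-min room-temperature incubation.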
FLuc modulator: inhibits or activates purified firefly luciferase, miR-21 counter-screen; purified FLuc, Km substrates, luminescence inhibition; Potency, µM (series often up to 57.5 µM), most hits filed as inhibitors; actives 6.9% (n = 360,000); AID 588342; P08659; note: nearly all actives have a fitted effect of over 55% in size
Target sequence (P08659 whole entry, looked up): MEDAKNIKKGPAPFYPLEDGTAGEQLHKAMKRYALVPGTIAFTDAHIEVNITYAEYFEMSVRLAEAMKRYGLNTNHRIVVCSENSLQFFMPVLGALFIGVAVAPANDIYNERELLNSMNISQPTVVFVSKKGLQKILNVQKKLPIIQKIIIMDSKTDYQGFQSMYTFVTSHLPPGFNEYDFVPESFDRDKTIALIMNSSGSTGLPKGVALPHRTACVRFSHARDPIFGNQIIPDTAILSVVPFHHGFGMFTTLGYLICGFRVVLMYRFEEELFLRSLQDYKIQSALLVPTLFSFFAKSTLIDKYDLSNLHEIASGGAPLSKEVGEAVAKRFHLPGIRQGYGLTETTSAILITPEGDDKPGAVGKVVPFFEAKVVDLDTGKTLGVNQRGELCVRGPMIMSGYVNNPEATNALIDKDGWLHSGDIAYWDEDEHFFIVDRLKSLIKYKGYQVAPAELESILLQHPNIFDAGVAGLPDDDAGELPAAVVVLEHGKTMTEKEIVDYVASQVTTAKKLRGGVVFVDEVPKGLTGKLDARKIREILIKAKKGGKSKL
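Purified P. pyralis luciferase, 10 nM final, with Km-level 10 uM D-luciferin and 10 uM ATP in 50 mM Tris acetate pH 7.5, 10 mM Mg acetate, 0.01% Tween-20, 0.05% BSA; 6-point qHTS titration about 60 µM downward; luminescence read.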
ELG1 genotox: inducers of genotoxicity in HEK293T ELG1-luciferase cells | HEK293T ELG1-luciferase reporter, luminescence, 16 h | Potency, µM (doses to about 46 µM), hits mostly activators | actives 1.3% (n = 330,000) | AID 504466; note: nearly all actives have a fitted effect of over 60% in size
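Reporter readout depends on ELG1 protein level, which increases with genetic stress. After 16 hr compound exposure at 37 °C, luciferase activity was quantified using ONE-Glo.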
NPC1 prom act: activators of NPC1 promoter; Huh7 NPC1 promoter luciferase reporter, 24 h; AID 485313; actives 2.4% (n = 320,000); Potency, µM (doses to about 9.22 µM), usual class: activators; note: nearly all actives have a fitted effect of over 60% in size
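Huh7 reporter cells (NPC1 promoter driving luciferase) are dosed with compound for 24 h at 37 °C, 5% CO2; luciferase detection reagent is then added and luminescence measured after 10 min at ambient temperature.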
SMN2 splice enh: enhancers of SMN2 splice variant expression; HEK293 SMN2-luciferase splicing reporter, luminescence, 30-36 h; Potency, µM (series often up to 46.1 µM), actives largely listed as activators; AID 1458; actives 2.8% (n = 210,000); note: nearly all actives have a fitted effect of over 55% in size
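HEK293 cells carry an SMN2 […]–luciferase reporter in which exon 7 inclusion puts luciferase in frame. Cells were plated 10-12 h before compound addition, then incubated 30-36 h at 37C. ONE-Glo luminescence was read; sodium butyrate at 4.5 mM final served as control.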
A number is an active result; - = inactive; ? = inconclusive; . = no result shown; [ ] = remark or other dose. Shown are actives, neighbours in structure and some others; about 7.5% of the full set was active somewhere. Calls come from the whole dose curve; as a rule, active = well fitted curve in the direction sought with a large enough effect; inconclusive = small, poorly fitted or top-dose-only effect, or another doubt; inactive = no such curve, though single readings can be large; an effect the other way counts as inactive or inconclusive.

SMILES	Rab9 promoter act	Luc counter	FLuc modulator	ELG1 genotox	NPC1 prom act	SMN2 splice enh
C=CC[C@H](CC(=O)OC(C)(C)C)C(=O)OC[C@H]1CCCN1C(=O)[C@H](CC=C)CC(=O)NCCO	.	.	.	-	.	.
CCCCCCN1C=CC(=C/C=C(\C#N)C(=O)OCC)C=C1	-	-	-	-	-	-
O=C(Cc1ccc2cccnc2c1)c1ccc(O)cc1O	?	-	21.3µM	?	-	-
CCSc1nnc(NC(=O)c2ccc(C)o2)s1	?	-	16.9µM	18.4µM	?	15.8µM
Cc1cc(C)cc(NC(=S)NCCN(C2CCCCC2)C2CCCC2)c1	-	-	-	-	-	-
Cc1ccc(-c2nc3ccccc3n3nnnc23)cc1	-	-	-	?	-	13µM
Cc1ccc2nc(-c3ccccn3)cc(C(=O)N3CCN(c4ncccn4)CC3)c2c1	-	-	19µM	-	-	-
Nc1ccccc1Nc1cc(-c2ccccc2)[nH]n1	-	-	11µM	-	-	?
CCc1nnc(NC(=O)CSc2ccc(-c3ccc(-n4cccn4)cc3)nn2)s1	2.5µM	.	1.2µM	5.8µM	?	.
Cc1ccc(-c2nc(C#N)c(NCC3CCCO3)o2)cc1 (stereo not given)	?	-	21.3µM	?	?	12.6µM
Cc1c(CC(=O)N[C@@H](C)C(=O)O)c(=O)oc2cc3c(cc12)CCC(C)(C)O3	-	.	?	-	-	.
CCOC(=O)c1ccc2c(c1)nc(-c1ccccn1)n2CC	3.55µM	.	1.51µM	?	?	.
COc1cc(CCC(C)=O)ccc1OC(=O)c1c(F)cccc1Cl	2.5µM	.	12µM	?	?	.
O=C(O)Cc1sc(N/N=C\c2ccccc2)nc1-c1ccccc1	-	-	23.9µM	-	-	-
CCCCN(CC)CCNc1ncnc2onc(-c3ccc(Cl)cc3)c12	.	.	-	.	.	-
O=C(OCC(=O)N1CCN(C(=O)c2ccco2)CC1)c1ccccc1OCc1ccccc1	-	-	-	-	-	-
CCS(=O)(=O)c1ccc2oc(Nc3cc(Cl)ccc3OC)nc2c1	-	.	?	-	-	.
Cc1ccc(-c2nc(NCc3ccco3)c3ccccc3n2)cc1	-	-	?	-	-	-
O=C(CSc1nnc(-c2ccc(O)cc2)o1)Nc1ccccc1	2.8µM	.	?	8.2µM	2.5µM	.
CCn1c(CCc2ccccc2)nc2ccccc21	-	.	16.9µM	-	-	.
COCC(=O)Nc1c(C(=O)Nc2ccc(C)cc2)oc2ccccc12	.	.	-	.	.	7.9µM
Cc1ccc(NC(=O)n2ccc(-c3ccc(-n4ccnc4)cc3)n2)cc1	4µM	-	?	-	?	13µM
Cc1cc(C)cc(N(C(C)C(=O)NCCC2=CCCCC2)S(C)(=O)=O)c1 (stereo not given)	-	-	-	-	-	-
CC(C)c1cc(-c2nc(-c3cccc(Cl)c3)no2)n[nH]1	.	.	6.7µM	.	.	.
COc1ccc(N2CSC3=C(C#N)C(c4cc(OC)c(OC)cc4OC)CC(=O)N3C2)c(OC)c1 (stereo not given)	-	-	?	-	-	-
SMILES	Rab9 promoter act	Luc counter	FLuc modulator	ELG1 genotox	NPC1 prom act	SMN2 splice enh
CN(C(=S)Nc1ccc(F)cc1)C1(c2ccccc2Cl)CCCCC1=O (stereo not given)	-	-	-	-	-	-
CNC(=O)c1ccsc1NC(=O)c1sc2ccccc2c1Cl	?	-	3.79µM	-	?	12.6µM
O=C(O)c1ccccc1NS(=O)(=O)c1ccc(NNC(=S)Nc2ccc(OC(F)F)cc2)c([N+](=O)[O-])c1	-	?	19µM	-	-	-
Cc1ccc(CSc2nc3ccncc3n2Cc2nc(-c3ccccc3C)oc2C)cc1	.	.	4.78µM	.	.	?
CN(C(=O)CSc1nnc(NC2CCCCC2)s1)C1CCS(=O)(=O)C1 (stereo not given)	-	-	-	-	-	-
CCCn1c(=N)c(C(=O)NC2CCCCC2)cc2c(=O)n3cc(C)ccc3nc21	.	.	-	.	.	-
CCOc1ccc2nc(/N=C/c3nc(-c4ccc(Br)cc4)oc3O)sc2c1	-	-	-	-	-	-
COc1ccc(-c2c(C)nn3c(N)c(-c4ccccc4)cnc23)cc1OC	-	.	?	-	-	.
CNc1snc(C)c1C(=O)OC(C)C(=O)Nc1ccc(F)cc1 (stereo not given)	-	.	-	-	-	.
COc1cccc([C@@H]2Oc3ccc(OC)cc3C(=O)[C@H]2OC(=O)NS(=O)(=O)c2ccc(C)cc2)c1	.	-	.	.	.	11.2µM
O=C(N/N=C/c1ccccc1)c1c(O)c2ccccc2[nH]c1=O	1.4µM	-	?	-	1.8µM	3.5µM
CSCc1ccc(C(=O)NCc2ccccc2)cc1	-	-	27µM	-	-	-
COc1cccc(CC(=O)Nc2nc3ccccc3[nH]2)c1	-[1.84 µM]	-	-	-	-	-
Cc1ccc(C(=O)Nc2cccc(NC(=O)c3ccc(C)c([N+](=O)[O-])c3)n2)cc1[N+](=O)[O-]	-	.	-	-	-	.
O=C(CSc1nc2ccccc2o1)N1c2ccccc2Sc2ccccc21	-	-	-	-	-	.
Cc1ccc(N=Nc2c(C)[nH]n(-c3ccccc3)c2=O)cc1Br	-	.	-	-	-	.
COc1ccccc1CCNC(=O)Cc1c(C)c2cc3c(C)coc3cc2oc1=O	.	.	-	.	.	-
COc1ccc(OCCCn2c(=O)oc3ccc(C)cc32)cc1	.	.	-	.	.	?
Cc1cccc(-n2ncc3c(NCCN4CCOCC4)ncnc32)c1	-	-	?	-	-	-
Cc1oc(-c2ccccc2)cc1C(=O)Nc1ccc(N(C)C)cc1	-	-	13µM	-	-	-
COC(=O)c1ccccc1NC(=O)Nc1cc(C(C)(C)C)on1	0.891µM	.	-	16.4µM	2µM	.
Cc1cc(C)c(NC(=O)CSC2=Nc3ccccc3C3=NC(CC(=O)NCc4cccs4)C(=O)N23)c(C)c1 (stereo not given)	.	.	-	.	.	-
CCOc1ccc(C(=O)/C=C/c2ccc(OC)c(OC)c2)cc1	-	-	17µM	-	-	-
O=c1sc(N2CCN(c3ccccc3F)CC2)nc2ccsc12	0.79µM	-	2.7µM	7.3µM	1.4µM	13µM
CCOc1cc(C(=O)OCC(=O)c2cc(C)n(CC3CCCO3)c2C)ccc1OCC(=O)N1CCOCC1 (stereo not given)	-	-	?	-	-	.
SMILES	Rab9 promoter act	Luc counter	FLuc modulator	ELG1 genotox	NPC1 prom act	SMN2 splice enh
O=C(NCCc1cccs1)c1ccc(CS(=O)Cc2ccc(Cl)cc2)o1 (stereo not given)	-	.	-	-	-	.
O=C(OCc1ccccc1)c1ccc(-c2nnn(Cc3ccccc3F)n2)cc1	.	.	-	.	.	-
O=C1c2ccccc2NC(c2ccc(O)cc2)N1/N=C/c1ccc(O)cc1 (stereo not given)	-	-	-	-	-	-[1.84 µM]
C[C@H](NC(=O)N1CCn2c1nc1ccccc12)C(=O)N1CCCCC1	-	.	-	-	-	.
O=C(Nc1ccccc1C(F)(F)F)c1cc(-c2ccccc2O)on1	4µM	-	-	-	?	?
CC1=C(c2ccc(F)cc2)[N+](=O)C(C)(C)N1[O-]	-	-	27µM	-	-	.
CCN(CC)CCNC(=O)c1ccc(Cn2c(SCc3ccccc3)nc3cccnc32)cc1	.	.	13.5µM	.	.	.
CN(Cc1cc(-c2ccccc2)on1)C(=O)c1cc(COc2c(F)cccc2F)on1	2.5µM	-	24µM	-	-	.
O=C(Nc1cccnc1)c1cc(-c2ccccc2O)on1	-	.	1.3µM	-	-	.
CCOC(=O)/C(C#N)=C/N=c1ccc(C)cn1C	?	.	16.9µM	?	?	.
